Measurements as given in PubChem BioAssay (EPA / NIEHS).
Values joined by “and” are separate entries in the source; they are usually repeats but may differ in a detail not shown here. Equal values may be shown once. Results filed as inconclusive are left out. Where a structure was tested more than once in an assay, its records may differ in their call. Active and inactive are the calls of the source. How the source made its calls, unless noted: active means hit-call score of the fitted dose curve at least 0.9, where 1 is the maximum; inactive means score below 0.9.

What was measured:
[1] = molecular target: Transcription factor Sp1 (Homo sapiens) (UniProt P08047); assay: ATG_Sp1_CIS: Attagene CIS-FACTORIAL HepG2 Assay for human Specificity Protein 1 (Sp1) (AID 2282961); conditions: HepG2 Sp1 cis-reporter transcription, actives raise or lower the signal
Procedure, shortened: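 Sp1-driven reporter mRNA, read as capillary electrophoresis fluorescence after RT-PCR, in transiently transfected HepG2 cells dosed for 24 h; signal change in either direction relative to DMSO.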

[2] = ATG_SREBP_CIS: Attagene CIS-FACTORIAL HepG2 Assay for human Sterol Regulatory Element Binding (SREBP) (AID 2282962); conditions: HepG2 Attagene cis-factorial SREBP reporter, mRNA; actives raise or lower the signal
Procedure, shortened: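 Endogenous SREBP activity read as cis-element-driven reporter transcript in transiently transfected HepG2, 24 h post-dosing; quantified via RT-PCR plus capillary electrophoresis of fluorescent fragments. Gain or loss of signal fitted relative to DMSO baseline.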

[3] = molecular target: Signal transducer and activator of transcription 3 (Homo sapiens) (UniProt P40763); assay: ATG_STAT3_CIS: Attagene CIS-FACTORIAL HepG2 Assay for human Signal Transducer and Activator of Transcription 3 (STAT3) (AID 2282963); conditions: HepG2, Attagene cis-factorial STAT3 reporter transcription; actives raise or lower the signal
Procedure, shortened: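 Readout: fluorescent reporter mRNA fragments resolved by capillary electrophoresis. Setup: HepG2 transfected with MRTUs reporting endogenous transcription-factor activity, dosed 24 h. Gain or loss of signal fitted bidirectionally against DMSO control.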

[4] = ATG_TA_CIS: Attagene CIS-FACTORIAL HepG2 Assay for human TA Basal Promoter (AID 2282964); conditions: HepG2 Attagene CIS-factorial TA basal promoter reporter; actives raise or lower the signal
Procedure, shortened: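 Background internal-marker endpoint from a 52-component HepG2 cis-reporter panel. Cells treated 24 h; reporter transcripts quantified via RT-PCR and CE fluorescence against DMSO baseline.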

[5] = ATG_TCF_b_cat_CIS: Attagene CIS-FACTORIAL HepG2 Assay for human T-Cell-Factor with beta-catenin (TCF/b-cat) (AID 2282965); conditions: HepG2 TCF/beta-catenin cis-reporter transcription, actives raise or lower the signal
Procedure, shortened: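 HepG2 cells transiently transfected with cis-promoter-driven multiplexed reporter units; reporter mRNA measured 24 h after dosing by RT-PCR, FAM labelling, HpaI digestion and capillary electrophoresis. Bidirectional fitting relative to DMSO baseline.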

[6] = ATG_TAL_CIS: Attagene CIS-FACTORIAL HepG2 Assay for human TAL Basal Promoter (AID 2282966); conditions: HepG2 Attagene cis-factorial TAL promoter reporter; actives raise or lower the signal;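 further: background control endpoint measuring basal TAL promoter reporter mRNA not a specific factor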
Procedure, shortened: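 Endogenous transcription-factor activity is sensed in HepG2 cells through transfected cis-promoter reporter constructs. After 24 h dosing, reporter transcripts are quantified by RT-PCR and capillary electrophoresis. Gain or loss of signal is fitted relative to DMSO.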

[7] = ATG_TGFb_CIS: Attagene CIS-FACTORIAL HepG2 Assay for human Transforming Growth Factor (TGF) (AID 2282967); conditions: HepG2 Attagene CIS TGFb reporter, mRNA transcription; actives raise or lower the signal
Procedure, shortened: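 Liver HepG2 line, cis-factorial reporter panel, 24 h dosing. Quantitation: RT-PCR products labeled with 6-FAM, cut with HpaI, resolved by capillary electrophoresis; DMSO-referenced bidirectional analysis.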

[8] = molecular target: Nuclear receptor subfamily 1 group I member 3 (Homo sapiens) (UniProt Q14994); assay: ATG_CAR_TRANS: Attagene TRANS-FACTORIAL HepG2 Assay for human Constitutive Androstane Receptor (CAR) (AID 2282969; active means hit-call score of the fitted dose curve at least 0.9, where 1 is the maximum;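 further: activators raise reporter mRNA above DMSO so AC50 marks induction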); conditions: HepG2 Attagene TRANS-FACTORIAL CAR reporter
Procedure, shortened: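 Transiently transfected HepG2, multiplex TRANS reporters (CAR-Gal4 chimera driving GAL4-UAS reporter). 24 h dosing. Readout: reporter transcript by RT-PCR + capillary electrophoresis, fluorescence intensity; positive direction vs DMSO.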

[9] = molecular target: Estrogen receptor (Homo sapiens) (UniProt P03372); assay: ATG_ERa_TRANS: Attagene TRANS-FACTORIAL HepG2 Assay for human Estrogen Receptor alpha (ERa) (AID 2282970; active means hit-call score of the fitted dose curve at least 0.9, where 1 is the maximum); conditions: HepG2 Attagene TRANS ERa GAL4 reporter, mRNA
Procedure, shortened: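 Transfected HepG2 cells carrying GAL4-UAS-driven reporter units were dosed for 24 hours. Total RNA was reverse-transcribed, reporter sequences PCR-amplified, FAM-labelled, HpaI-digested and resolved by capillary electrophoresis. Increases over DMSO control defined activity.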

[10] = ATG_VDRE_CIS: Attagene CIS-FACTORIAL HepG2 Assay for human Vitamin D Receptor Element (VDRE) (AID 2282968); conditions: HepG2 VDRE cis-reporter transcription, actives raise or lower the signal
Procedure, shortened: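 Transient MRTU transfection of HepG2, 24 h compound exposure. Readout: reporter transcripts via RT-PCR and capillary electrophoresis, fluorescence. Bidirectional fit vs DMSO.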

Measured: AC50

Signal transducer and activator of transcription 3 (Homo sapiens), sequence (P40763 whole entry, looked up, the tested form may be a part): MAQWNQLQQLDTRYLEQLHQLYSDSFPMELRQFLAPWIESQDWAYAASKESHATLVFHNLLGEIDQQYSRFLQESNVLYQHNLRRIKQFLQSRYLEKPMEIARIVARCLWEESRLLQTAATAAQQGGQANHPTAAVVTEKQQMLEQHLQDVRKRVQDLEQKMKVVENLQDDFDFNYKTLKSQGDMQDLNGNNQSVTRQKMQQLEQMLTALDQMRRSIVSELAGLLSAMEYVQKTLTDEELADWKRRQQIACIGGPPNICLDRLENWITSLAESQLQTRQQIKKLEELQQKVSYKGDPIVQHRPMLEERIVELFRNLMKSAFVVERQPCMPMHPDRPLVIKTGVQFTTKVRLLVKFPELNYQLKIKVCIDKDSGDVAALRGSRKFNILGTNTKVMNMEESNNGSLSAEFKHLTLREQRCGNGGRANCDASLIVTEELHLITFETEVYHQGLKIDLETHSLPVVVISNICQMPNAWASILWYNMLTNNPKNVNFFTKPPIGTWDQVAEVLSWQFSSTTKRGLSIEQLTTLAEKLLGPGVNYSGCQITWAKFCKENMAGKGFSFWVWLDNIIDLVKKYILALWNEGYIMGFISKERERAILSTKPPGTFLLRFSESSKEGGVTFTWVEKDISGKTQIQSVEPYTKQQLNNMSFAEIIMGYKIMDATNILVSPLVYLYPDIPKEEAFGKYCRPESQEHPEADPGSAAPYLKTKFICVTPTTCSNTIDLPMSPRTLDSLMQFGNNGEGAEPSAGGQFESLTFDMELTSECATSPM
Estrogen receptor (Homo sapiens), sequence (P03372 whole entry, looked up, the tested form may be a part): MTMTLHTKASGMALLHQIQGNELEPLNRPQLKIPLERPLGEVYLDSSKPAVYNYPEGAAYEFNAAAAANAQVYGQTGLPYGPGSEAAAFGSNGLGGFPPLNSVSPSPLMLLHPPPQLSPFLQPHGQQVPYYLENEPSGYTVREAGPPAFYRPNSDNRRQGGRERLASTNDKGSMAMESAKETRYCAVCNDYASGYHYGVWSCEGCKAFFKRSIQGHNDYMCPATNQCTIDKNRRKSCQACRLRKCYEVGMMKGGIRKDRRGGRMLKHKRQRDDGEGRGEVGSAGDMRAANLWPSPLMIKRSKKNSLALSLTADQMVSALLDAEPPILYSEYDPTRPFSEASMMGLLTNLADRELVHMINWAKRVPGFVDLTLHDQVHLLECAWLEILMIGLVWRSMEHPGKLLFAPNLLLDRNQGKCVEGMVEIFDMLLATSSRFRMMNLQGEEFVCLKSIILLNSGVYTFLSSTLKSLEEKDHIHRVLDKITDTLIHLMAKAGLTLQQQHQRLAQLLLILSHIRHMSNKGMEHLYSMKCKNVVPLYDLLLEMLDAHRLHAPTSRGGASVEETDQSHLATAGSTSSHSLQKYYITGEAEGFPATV
Transcription factor Sp1 (Homo sapiens), sequence (P08047 whole entry, looked up): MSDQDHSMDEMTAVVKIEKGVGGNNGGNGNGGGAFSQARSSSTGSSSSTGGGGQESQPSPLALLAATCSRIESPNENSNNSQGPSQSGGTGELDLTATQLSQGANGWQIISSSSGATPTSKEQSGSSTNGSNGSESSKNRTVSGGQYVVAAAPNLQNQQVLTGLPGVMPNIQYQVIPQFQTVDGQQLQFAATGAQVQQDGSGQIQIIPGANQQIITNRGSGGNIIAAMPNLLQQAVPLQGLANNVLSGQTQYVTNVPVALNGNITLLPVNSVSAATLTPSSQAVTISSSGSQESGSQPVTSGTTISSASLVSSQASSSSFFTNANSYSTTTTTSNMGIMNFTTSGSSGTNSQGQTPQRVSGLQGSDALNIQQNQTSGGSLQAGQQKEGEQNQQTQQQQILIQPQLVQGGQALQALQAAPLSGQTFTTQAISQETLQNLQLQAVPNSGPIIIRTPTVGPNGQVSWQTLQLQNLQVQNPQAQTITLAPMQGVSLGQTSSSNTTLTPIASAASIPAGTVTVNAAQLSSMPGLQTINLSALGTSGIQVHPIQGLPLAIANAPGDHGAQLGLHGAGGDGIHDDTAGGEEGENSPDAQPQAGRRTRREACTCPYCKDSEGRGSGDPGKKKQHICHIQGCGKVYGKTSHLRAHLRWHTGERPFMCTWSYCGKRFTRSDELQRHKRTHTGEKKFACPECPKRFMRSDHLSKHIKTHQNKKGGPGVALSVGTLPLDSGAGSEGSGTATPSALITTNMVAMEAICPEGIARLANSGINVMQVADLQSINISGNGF
Nuclear receptor subfamily 1 group I member 3 (Homo sapiens), sequence (Q14994 whole entry, looked up, the tested form may be a part): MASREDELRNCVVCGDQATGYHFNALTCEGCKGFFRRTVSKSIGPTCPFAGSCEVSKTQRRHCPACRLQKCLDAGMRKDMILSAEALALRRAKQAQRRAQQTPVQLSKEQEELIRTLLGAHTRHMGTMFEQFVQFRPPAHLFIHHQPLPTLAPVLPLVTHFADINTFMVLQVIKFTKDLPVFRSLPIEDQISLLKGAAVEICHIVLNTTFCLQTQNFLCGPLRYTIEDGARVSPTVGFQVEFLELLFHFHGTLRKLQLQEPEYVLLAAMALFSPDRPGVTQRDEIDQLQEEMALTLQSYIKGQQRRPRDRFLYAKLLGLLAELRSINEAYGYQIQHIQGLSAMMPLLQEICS

COP(=S)(OC)Oc1cc(Cl)c(Cl)cc1Cl
active: [7] 79.6 µM | [9] 36.3 µM
inactive: [1] | [2] | [3] | [4] | [5] | [6] | [8]

C=CCc1ccc(OC)cc1
inactive: [1] | [2] | [3] | [4] | [6] | [7] | [8]

C[C@H]1CCCC(=O)CCC/C=C/c2cc(O)cc(O)c2C(=O)O1
active: [9] 0.00409 µM
inactive: [1] | [2] | [3] | [4] | [5] | [6] | [7]

C[C@H]1O[C@@H](O[C@H]2[C@@H](O)C[C@H](O[C@H]3[C@@H](O)C[C@H](O[C@H]4CC[C@@]5(C)[C@H](CC[C@@H]6[C@@H]5CC[C@]5(C)[C@@H](C7=CC(=O)OC7)CC[C@]65O)C4)O[C@@H]3C)O[C@@H]2C)C[C@H](O)[C@@H]1O
inactive: [4] | [7] | [10] | [9]
active: [1] 3.3 µM | [2] 7.83 µM | [3] 196 nM | [6] 56.4 nM

CC(=O)[O][Hg][c]1ccccc1
inactive: [2] | [3] | [4] | [6] | [7]
active: [1] 2.87 µM | [10] 3.71 µM

O=C1CCCN1
inactive: [1] | [2] | [3] | [4] | [5] | [6] | [7] | [8]

ClC(Cl)=C(Cl)C(Cl)=C(Cl)Cl
active: [1] 160 µM | [2] 156 µM
inactive: [3] | [4] | [6] | [7] | [9]

N#Cc1ccccn1
inactive: [1] | [2] | [3] | [4] | [5] | [6] | [7] | [8]

Nc1cccc2ccccc12
active: [2] 170 µM
inactive: [1] | [3] | [4] | [5] | [6] | [7] | [9]

C[C@@H]1C[C@@H]([C@H](O)CC2CC(=O)NC(=O)C2)C(=O)[C@@H](C)C1
inactive: [1] | [2] | [3] | [4] | [6]
active: [6] 191 nM

C[C@@H](Oc1ccc(Cl)cc1Cl)C(=O)O
inactive: [1] | [2] | [3] | [4] | [6] | [7] | [10]

CC(C)CCCCCCOC(=O)c1ccccc1C(=O)OCCCCCCC(C)C
inactive: [1] | [2] | [3] | [4] | [6] | [7] | [10] | [8]

O=C(Cl)c1ccc(Cl)cc1
inactive: [1] | [2] | [3] | [4] | [6] | [7] | [10] | [9]

O=C(O)C(F)(F)C(F)(F)C(F)(F)C(F)(F)C(F)(F)C(F)(F)C(F)(F)C(F)(F)C(F)(F)C(F)(F)F
active: [6] 95500 nM | [7] 105 µM and 13.4 µM | [10] 25.7 µM and 16.8 µM
inactive: [1] | [2] | [3] | [4] | [6] | [8]

Clc1ccc(COC(Cn2ccnc2)c2ccc(Cl)cc2Cl)cc1 (stereo not drawn)
inactive: [1] | [2] | [3] | [4] | [5] | [6] | [7] | [8] | [9]

N#CCCO
inactive: [1] | [2] | [4] | [5] | [6] | [7] | [10] | [9]

CNC
inactive: [1] | [2] | [4] | [5] | [6] | [7] | [10] | [9]

Cl/C=C/Cl
inactive: [1] | [2] | [4] | [5] | [6] | [7] | [10]

BrCCBr
active: [9] 27.5 µM
inactive: [1] | [2] | [4] | [6] | [7] | [10] | [8]
